Measurements as given in PubChem BioAssay (EPA / NIEHS).
Results filed as inconclusive are left out. Calls of active or inactive are those of the source. The calls were made as follows: active = hit-call score of the fitted dose curve at least 0.9, where 1 is the maximum; inconclusive = response in the unintended direction; inactive = score below 0.9.

Assay: ATG_GAL4_TRANS: Attagene TRANS-FACTORIAL HepG2 Assay for GAL4 (Internal Marker) (AID 2282976)
Conditions: HepG2 Attagene TRANS GAL4 internal marker reporter
Description: ATG_TRANS is a cell-based, multiplexed-readout assay that uses HepG2, a human liver cell line, with measurements taken at 24 hours after chemical dosing in a 24-well plate.ATG_GAL4_TRANS is one of 30 assay component(s) measured or calculated from the ATG_TRANS assay. It is designed to make measurements of mRNA induction, a form of inducible reporter, as detected with fluorescence intensity signals by Reverse transcription polymerase chain reaction (RT-PCR) and Capillary electrophoresis technology.Data from the assay component ATG_GAL4_TRANS was analyzed into 1 assay endpoint. This assay endpoint, ATG_GAL4_TRANS, was analyzed in the positive analysis fitting direction relative to DMSO as the negative control and baseline of activity. Using a type of inducible reporter, measures of mRNA for gain-of-signal activity can be used to understand the background control at the transcription factor-level as they relate to the gene . Furthermore, this assay endpoint can be referred to as a secondary readout, because this assay has produced multiple assay endpoints where this one serves a background control function. To generalize the intended target to other relatable targets, this assay endpoint is annotated to the background measurement intended target family, where the subfamily is baseline control.
Human liver HepG2 cells are transiently transfected with multiple reporter transcription units (MRTUs) in 6-well plates using FuGene 6 reagent (Roche; 3 ml FuGene/1 mg DNA). The MRTU constructs are regulated by a cis-regulating element (promoter). […] A major difference between the CIS and TRANS system is that in CIS activities of endogenous TFs are measured, whereas the TRANS assay evaluates changes in activities of exogenous, chimeric NR-Gal4 proteins. […] At the end of 24 hour incubation, total RNA was isolated using TriZol reagent (Invitrogen). The isolated RNA is then reverse-transcribed using oligo(dT) primer and Mo-MLV reverse transcriptase (Invitrogen) with DNAse I (Ambion) treatment for 30 min. The one-tenth of the produced cDNA was amplified by PCR using Taq DNA polymerase (Invitrogen) and two reporter sequence-specific primers. The PCR products were fluorescently labeled by primer extension with 6-arboxyfluorescein (6-FAM) 5'-labeled reporter sequence-specific primer (2 min at 95 C, 20 s at 68 C and 10 min at 72 C) and these products were digested with 5U of HpaI (New England Biolabs) for 2h at 37 C. The fragments were purified using Qiaquick PCR columns (Qiagen), analyzed on an ABI 3130xL genetic analyzer (Applied Biosystems) with peak positions identified by using a set of X-rhodamine (ROX)-labeled MapMarker1000 molecular weight standards (BioVentures). The raw capillary electrophoresis data was processed using Attagraph software (Attagene).

outcome, inactive:
NC(=S)NNC(N)=S, CC=CC=CCOC(=O)C(C)C, COC(=O)c1ccc([N+](=O)[O-])cc1, C[C@@H]1CCN(C(=O)[C@H](CCCN=C(N)N)NS(=O)(=O)c2cccc3c2NC[C@H](C)C3)[C@@H](C(=O)O)C1, CCCCN(CCCC)C(=O)N(CCCC)CCCC, Cc1cc(S(=O)(=O)O)ccc1N=Nc1c(O)ccc2ccccc12, Nc1ccc(NCCO)c([N+](=O)[O-])c1, ClC(c1ccccc1)(c1ccccc1)c1ccccc1, C[Si](C)(C)O[Si](C)(C)C, C[N+](C)(C)CCCCCC[N+](C)(C)C, CCCCCCCCc1ccc(S(=O)(=O)O)cc1, CC(=O)O[C@@H]1CC2CCC1(C)C2(C)C (stereo not given in full), C1CCOC1, CC(=O)C1(C)CC2=C(CCCC2(C)C)CC1C (stereo not given), CC1C2CC(CC2C2CCCC(O)C2)C1(C)C (stereo not given), COC(=O)c1cccnc1, COC(C)(C)CC(C)=O, Nc1ccc(N)c2c1C(=O)c1ccccc1C2=O, CCCCOC(=O)CCCCCCCC(=O)OCCCC, CC(C)(C)c1ccc(C(=O)O)cc1, CCCCCCCCCCCC(=O)OCC(O)CO (stereo not given), COc1ccc(CCO)cc1, CC1CCC(C(C)C)C(O)C1 (stereo not given), CN(C)c1cccc(O)c1, Cc1ncc([N+](=O)[O-])n1CCO, NCc1ccco1, CC(C)CC(C)CC(O)CC(C)C (stereo not given), OC[C@H]1O[C@@H]2O[C@H]3[C@H](O)[C@@H](O)[C@@H](O[C@H]4[C@H](O)[C@@H](O)[C@@H](O[C@H]5[C@H](O)[C@@H](O)[C@@H](O[C@H]6[C@H](O)[C@@H](O)[C@@H](O[C@H]7[C@H](O)[C@@H](O)[C@@H](O[C@H]8[C@H](O)[C@@H](O)[C@@H](O[C@H]9[C@H](O)[C@@H](O)[C@@H](O[C@H]1[C@H](O)[C@H]2O)O[C@@H]9CO)O[C@@H]8CO)O[C@@H]7CO)O[C@@H]6CO)O[C@@H]5CO)O[C@@H]4CO)O[C@@H]3CO, Nc1ccc(Cl)c([N+](=O)[O-])c1, C[Si]1(C)O[Si](C)(C)O[Si](C)(C)O1, COc1cc(CCC(C)=O)ccc1O, CCCCCC(C)=O, CC(=O)OCCCc1ccccc1, COC(C)(C)CCO, C=CC(C)C#N (stereo not given), CCCCCCCCCCCC(=O)OC[C@@H](O)[C@H]1OC[C@H](O)[C@H]1O, COc1ccc(N)c([N+](=O)[O-])c1, CCC1(C)NC(=O)NC1=O (stereo not given), COS(=O)(=O)O, CC1CC(O)CC(C)(C)C1 (stereo not given)
